Menin MLL FP TR: menin-MLL binding inhibition, Texas Red mutant peptide; O00255; Menin + Texas Red MLL mutant peptide, fluorescence polarization; Potency, µM (doses to about 61.6 µM), for inactives: top-dose FP activity change, negative = inhibition, most hits filed as inhibitors; actives 0.23% (n = 270,000); active = well fitted inhibition curve with a large enough effect in the polarisation, with a control signal flat, not every such curve was filed as active; inconclusive = small, poorly fitted or top-dose-only effect, or effect the other way, or a change in a side signal; inactive = no such curve, though single readings can be large or run the other way; the % refers to the polarisation; also: potency is read from the fitted curve at half-maximal effect; % of control where 0% means no effect
Menin-MLL FL inh: displaces fluorescein MLL peptide from human menin; 290,000 tested, under 10 active; FP activity change, % at 61.4 µM; Fluorescence polarization, fluorescein-MLL peptide displacement from menin; active = well fitted curve in the direction sought with a large enough effect in the polarisation, not every such curve was filed as active; inconclusive = small, poorly fitted or top-dose-only effect, or effect the other way, or a change in a side signal; inactive = no such curve, though single readings can be large or run the other way; the % refers to the polarisation; also: % of control where 0% means no effect
MLL CXXC-DNA inh: blocks binding of human MLL CXXC domain to DNA. Potency, µM (series often up to 115 µM), without a hit: at the top dose activity change, negative = inhibition, actives largely listed as inhibitors. actives 0.037% (n = 290,000). Q03164. MLL-CXXC / FITC-HOXA9 DNA fluorescence polarization; active = well fitted inhibition curve with a large enough effect in the polarisation, with a control signal flat, not every such curve was filed as active; inconclusive = small, poorly fitted or top-dose-only effect, or effect the other way, or a change in a side signal; inactive = no such curve, though single readings can be large or run the other way; the % refers to the polarisation; also: potency is read from the fitted curve at half-maximal effect
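Steps: dispense CXXC domain solution (7 uM) → pin compounds or unlabeled HOX-A9 DNA control → 5 min ambient → add FLSN-HOX-A9 solution (50 nM) → spin → 30 min ambient → fluorescence polarization. Tris pH 7.5/NaCl/DTT/BSA buffer.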
Epigenetic reg: derepresses silenced GFP reporter in murine cells. Potency, µM (highest dose often 53.9 µM), for the others: at the highest dose GFP activation, hits mostly activators. murine LDR cells, GFP reporter derepression, 30 h. actives 0.2% (n = 280,000). AID 1865; also: potency is read from the fitted curve at half-maximal effect; % of control where 0% means no effect; nearly all actives have a fitted effect of over 60% in size
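Reporter derepression read as number of fluorescent GFP-positive objects, 20-120 um in size, counted by laser-scanning cytometer. Mouse LDR line with an epigenetically silenced CMV-GFP locus; compound incubation 30 h, 37 C.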
Lamin A splicing: LMNA splicing modulation; Potency, µM (highest dose often 46.1 µM), without a hit: at the highest dose ratio change, negative = inhibition, actives largely listed as inhibitors; actives 0.01% (n = 200,000); HeLa LMNA splicing GFP/RFP minigene ratio, 48 h; active = well fitted inhibition curve with a large enough effect in the signal ratio, with a control signal flat, not every such curve was filed as active; inconclusive = small, poorly fitted or top-dose-only effect, or effect the other way, or a change in a side signal; the % refers to the signal ratio; also: potency is read from the fitted curve at half-maximal effect; % is scaled to controls: 0 for no effect and ±100 for the full control effect
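Read-out is the ratio of GFP to DsRed2 object intensity, acquired by 488 nm laser-scanning cytometry on HeLa lamin A-EGFP minigene reporter cells. Compound incubation 48 hrs at 37 °C in Opti-MEM with 2% FBS; DMSO 0.5% final.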
MLL CXXC FP-Fl: disrupts human MLL CXXC domain binding to DNA | actives 70% (n = 200) | shares compounds with MLL CXXC-DNA inh | AID 624160 | Potency, µM (titrated, usually from 345 µM), for inactives: top-dose activity change, negative = inhibition, hits mostly inhibitors | MLL CXXC-DNA binding, fluorescein FP; also: potency is read from the fitted curve at half-maximal effect; nearly all actives have a fitted effect of over 80% in size
MLL CXXC FP-TR: MLL CXXC-DNA interaction inhibition, Texas Red FP. actives 40% (n = 200). Potency, µM (titrated, usually from 345 µM), without a hit: top-dose activity change, negative = inhibition, usual class: inhibitors. AID 624161. shares compounds with MLL CXXC-DNA inh. MLL CXXC-DNA binding, Texas Red fluorescence polarization; also: potency is read from the fitted curve at half-maximal effect; % is scaled to controls: 0 for no effect and ±100 for the full control effect; nearly all actives have a fitted effect of over 75% in size
MLL CXXC TRF: MLL CXXC-DNA interaction inhibition, HTRF readout; shares compounds with MLL CXXC-DNA inh; MLL CXXC-DNA binding, HTRF, biochemical; Potency, µM (series often up to 172 µM), inactives show at the top dose activity change, negative = inhibition, hits mostly inhibitors; actives 30% (n = 210); AID 624162; also: % is scaled to controls: 0 for no effect and ±100 for the full control effect; nearly all actives have a fitted effect of over 80% in size
Active calls of the source: *; ? = inconclusive; / = not tested or not shown; [ ] = dose if it differs, or a comment. An excerpt weighted towards active compounds, which were near 0.26% of everything screened. Unless noted, calls follow the shape of the dose curve; as a rule, active = well fitted curve in the direction sought with a large enough effect; inconclusive = small, poorly fitted or top-dose-only effect, or another doubt; inactive = no such curve, though single readings can be large; an effect the other way counts as inactive or inconclusive.

SMILES | Menin MLL FP TR | Menin-MLL FL inh | MLL CXXC-DNA inh | Epigenetic reg | Lamin A splicing | MLL CXXC FP-Fl | MLL CXXC FP-TR | MLL CXXC TRF
CCOC(=O)/C(C#N)=C1\SS/C(=C(/C#N)C(=O)OCC)S1 | ? | ? | 17.8µM* | -0.9% | / | 25.2µM* | 63.3µM* | 4.85µM*
c1nc2nc(Nc3ccc(N4CCOCC4)cc3)nc(NC3CCCCC3)c2[nH]1 | ? | -0.3 | / | / | / | / | / | /
COCCCNc1c2c3c(cccc3[nH]c1=O)C(=O)c1ccccc1-2 | 31.6µM* | ? | ? | ? | ? | 0.565µM* | 63.3µM* | 24.8%
CCOC(=O)C1=C(CSc2nc(CC)c(C)cc2C#N)OC(N)=C(C#N)C1c1ccccc1 (stereo not drawn) | -2.3% | 15.2 | 21.1% | -6.1% | 6.9% | / | / | /
COc1ccc(C=C2C(=O)c3ccccc3C2=O)cc1O | ? | 20.6 | ? | 0.9% | / | / | / | /
COc1cc(/C=C2/SC(=O)NC2=O)ccc1OCc1ccccc1 | ? | -5.9 | ? | / | / | / | / | /
Cc1ccc(NC(=O)COc2cccc(/C=C3\SC(=S)N(CCC(=O)O)C3=O)c2)cc1Cl | / | 4.2 | -24.1% | -0.1% | / | / | / | /
CC#CCN1c2ccccc2[C@]23C[C@@H](C(=O)OC)N(S(=O)(=O)c4ccc([N+](=O)[O-])cc4)C2=NC(C(=O)OC)=C(C(=O)OC)[C@H]13 | -19.8%[11.7 µM] | -8.0[11.7 µM] | / | / | 2.5%[9.22 µM] | / | / | /
O=C(O)c1cccc(-n2cccc2C=C2C(=O)c3ccccc3C2=O)c1 | ? | 7.9 | ? | 3.7% | / | 179µM* | ? | 25.2%
O=C(O)c1ccc(COc2ccccc2C=C2C(=O)c3ccccc3C2=O)cc1 | 26.6% | 4.3 | 17.8µM* | ? | -8.0% | 17.9µM* | 56.5µM* | 76.9µM*
COc1cc(C=C2C(=O)c3ccccc3C2=O)cc(OC)c1OC | 14.1% | ? | 35.5µM* | ? | / | 44.8µM* | 142µM* | 96.8µM*
CCOC(=O)/C=C(\C)Sc1cc(O)c2ccccc2c1O | / | -7.2 | 31.6µM* | 1.1% | / | ? | ? | 19.3µM*
COc1ccc(Nc2nnc(-c3ccc(C)c(S(N)(=O)=O)c3)c3ccccc23)cc1 | / | / | / | -0.8% | / | / | / | /
N#C/C(=C\c1cccs1)C(=O)c1ccccc1 | / | 0.8 | ? | -0.6% | / | 3.2% | 113µM* | -13.9%
CC1(C)CC(=O)C(C(C2=C(O)CC(C)(C)CC2=O)c2ccc(O)c([N+](=O)[O-])c2)=C(O)C1 | 10.4% | -1.7 | 28.2µM* | 1.6% | ? | 17.9µM* | 63.3µM* | 7.69µM*
CCC12OC(=N)C(C#N)(C1C)C(C#N)(C#N)C(c1ccccc1)O2 (stereo not drawn) | -6.0% | -3.3 | 20µM* | 0.0% | -10.2% | 12.6µM* | 22.5µM* | 32.5%
CC(=Nc1ccccc1N)c1c(C)cc(=O)n(O)c1O | ? | 0.8 | / | / | / | / | / | /
COc1cc(C=C2C(=O)c3ccccc3C2=O)cc(OC)c1 | / | 5.0 | ? | ? | / | / | / | /
COc1ccc(/C=C2/SC(=S)NC2=O)cc1OCc1ccccc1 | ? | 8.5 | ? | / | / | ? | 22.2% | 29.6%
CC(C)([CH2][Sn]([CH2]C(C)(C)c1ccccc1)([CH2]C(C)(C)c1ccccc1)[O][Sn]([CH2]C(C)(C)c1ccccc1)([CH2]C(C)(C)c1ccccc1)[CH2]C(C)(C)c1ccccc1)c1ccccc1 | -24.6% | -1.1 | / | / | / | / | / | /
O=C(O)CCN1C(=O)/C(=C\c2cccc(OCC(=O)Nc3ccc(Cl)cc3)c2)SC1=S | / | 13.6 | ? | -0.3% | / | ? | 142µM* | -61.3%
COc1ccc(-c2cc(C(=O)N/N=C/c3ccc(O)cc3)[nH]n2)cc1 | / | / | / | -0.1% | / | / | / | /
O=C(NCCO)c1ccc(-n2c(=O)c(=O)[nH]c3ccccc32)cc1 | / | / | / | 0.8% | / | / | / | /
CNC(=O)c1cc(Nc2nnc(-c3ccc(C)c(S(N)(=O)=O)c3)c3ccccc23)ccc1OC | 4.8% | 0.1 | ? | / | / | 142µM* | 14.3% | 12.5%
O=C1NN(c2ccccc2)C(=O)/C1=C\c1ccc2c(c1)OCO2 | 9.4% | 2.5 | ? | / | / | 28.3µM* | ? | 0.0%
SMILES | Menin MLL FP TR | Menin-MLL FL inh | MLL CXXC-DNA inh | Epigenetic reg | Lamin A splicing | MLL CXXC FP-Fl | MLL CXXC FP-TR | MLL CXXC TRF
COCC(=O)N1CCc2nc(-c3ccc(OC)cc3C)c3c(c2C1)CO[C@@H](c1ccccc1)C3 | -7.1%[11.7 µM] | -4.3[11.7 µM] | / | / | ? | / | / | /
COc1ccccc1CNc1ncnc2ccc(-c3ccccc3C#N)cc12 | 9.1% | 0.7 | / | / | ? | / | / | /
C#CCCCO/N=C1/C[C@@H](O)[C@@H](O)[C@@H]2[C@@H]3C(=O)N(C4CCCCC4)C(=O)[C@H]3CC[C@H]12 | 1.8%[11.7 µM] | 0.7[11.7 µM] | / | 0.8%[10.1 µM] | / | / | / | /
CC[C@@]1(O)C(=O)OCc2c1cc1n(c2=O)Cc2cc3c(CN(C)C)c(O)ccc3nc2-1 | -1.4% | ? | 44.7µM* | 8.0% | ? | 31.7µM* | -5.2% | 10.2%
Cc1ccccc1Nc1nc(Nc2ccccc2C)nc(SC2=NCCS2)n1 | -25.1% | 1.7 | 22.8% | 0.0% | ? | / | / | /
COc1cc(/C=C2/C(=O)NN(c3ccc(C)c(Cl)c3)C2=O)cc([N+](=O)[O-])c1O | ? | 1.1 | ? | / | / | 79.7µM* | 113µM* | 33.3%
N#CC(C#N)=C1C=C2C=C(N3CCCCCC3)CCC2CC1 (stereo not drawn) | ? | ? | ? | ? | ? | 0.448µM* | 71.1µM* | 217.1%
CC1C/C(=C/c2ccncc2)C(=O)/C(=C/c2ccncc2)C1 (stereo not drawn) | -25.3% | -2.4 | 8.8% | ? | / | / | / | /
C=CCOc1ccc(C2OC34CCCCC3C(C#N)(C#N)C2(C#N)C(=N)O4)cc1 (stereo not drawn) | -19.0% | ? | -15.4% | -0.7% | 7.6% | / | / | /
COc1cc(C=C2C(=O)c3ccccc3C2=O)ccc1O | / | 13.1 | ? | ? | / | 28.3µM* | ? | 50.7%

Source: PubChem BioAssay
